# From PubChem BioAssay
# Several values for one entry are separate records, joined by “and”; a condition that tells them apart may be missing. Equal values may be shown once. Records with an inconclusive call do not appear. Activity calls are given as the source filed them.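 How the source made its calls, unless noted: active means normalized viability below 100% at a tested concentration; inactive means the rest.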
# Key:
# [1] = viability loss in pontine glioma line – cell-based, SU-DIPG-XXV, MIPE5.0, CellTiter-Glo, qHTS, dose response (AID 1347065; cut-off not given, nearly all actives have AC50 up to about 26 µM;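 further: cells exposed to compound for 48 hours before ATP readout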); conditions: CellTiter-Glo ATP luminescence
# [2] = SU-DIPG-VI glioma cell viability, MIPE4.0 library, CellTiter-Glo luminescence, qHTS (AID 1347066; cut-off not given, nearly all actives have AC50 up to about 30 µM;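 further: cells exposed to compound for 48 hours before readout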); conditions: CellTiter-Glo ATP luminescence
# [3] = JHH-DIPG-1 glioma cell viability, MIPE5.0 library, CellTiter-Glo luminescence, qHTS (AID 1347067; cut-off not given, nearly all actives have AC50 up to about 26 µM;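 further: cells exposed to compound for 48 hours before readout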); conditions: JHH-DIPG-1 glioma viability, CellTiter-Glo ATP luminescence
# [4] = SU-DIPG-XXV glioma cell viability, MIPE5.0 library, qHTS (AID 1347068; cut-off not given, nearly all actives have IC50 up to about 30 µM)
# [5] = biological target: NAD(+) hydrolase SARM1 (Homo sapiens) (UniProt Q6SZW1); test: SARM1 TIR NADase inhibitors, cell lysate, NAD-Glo luminescence (AID 1508614;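 active means compound whose remaining NAD level is above about 45 nM, limit read from the data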); conditions: SAM-TIR HEK293T lysate NADase, at 1 µM, stronger effect = higher value
# [6] = biological target: Mitogen-activated protein kinase 7 (Homo sapiens) (UniProt Q13164); test: ERK5 transactivation activators in reporter cells, primary screen, cell-based, HTS (AID 1508626;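 active means luciferase signal above three times the same-plate solvent-only control wells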;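 further: luciferase driven by Gal4-ERK5 fusion binding five Gal4 sites before minimal TATA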); conditions: HeLa Gal4-ERK5 transactivation, 18 h, at 5 µM, stronger effect = higher value
# [7] = LFS_MB_P medulloblastoma growth inhibition, cell-based, chromothripsis tumors, cisplatin or BGB combos (AID 1671449; in the data active means inhibition above about 80%;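 further: cells exposed for 96 hours; 0% = vehicle DMSO and 100% = killing by high DMSO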); conditions: LFS_MB_P medulloblastoma cells
# [8] = HDN33 neuroblastoma growth inhibition, cell-based, chromothripsis tumors, cisplatin or BGB combos (AID 1671450; in the data active means inhibition above about 80%;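 further: cells exposed to compound for four days; 0% = vehicle DMSO and 100% = cell killing by high DMSO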); conditions: HDN33 neuroblastoma cells, stronger effect = higher value
# [9] = ICB984 medulloblastoma cell growth inhibition, synergistic combos for chromothripsis tumors, cisplatin or BGB combos (AID 1671451; call rule not given here;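 further: cells exposed for 96 hours before readout; 0% = vehicle DMSO and 100% = killing by high DMSO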); conditions: ICB984 medulloblastoma cells, drug combinations, stronger effect = higher value
# [10] = LFS_MB_1R medulloblastoma cell growth inhibition, synergistic combos for chromothripsis tumors, cisplatin or BGB combos (AID 1671452; in the data active means inhibition above about 80%;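 further: cells exposed for 96 hours before readout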); conditions: LFS_MB_1R medulloblastoma cells, stronger effect = higher value
# [11] = HTB85 osteosarcoma cell growth inhibition, synergistic combos for chromothripsis tumors, BGB or cisplatin IC20 combos (AID 1671453; in the data active means inhibition above about 80%;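 further: cells exposed for 96 hours before readout; 0% = vehicle DMSO and 100% = high DMSO killing control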); conditions: HTB85 osteosarcoma cells, drug combinations, stronger effect = higher value
# [12] = CRL2098 osteosarcoma cell growth inhibition, synergistic combos for chromothripsis tumors, BGB or cisplatin IC20 combos (AID 1671454; in the data active means inhibition above about 80%;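 further: cells exposed for 96 h before readout; 0% = vehicle DMSO and 100% = killing by high DMSO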); conditions: CRL2098 osteosarcoma cells, drug combinations, stronger effect = higher value
# [13] = HD-MB03 medulloblastoma cell growth inhibition, synergistic combos for chromothripsis tumors, BGB or cisplatin IC20 combos (AID 1671455; in the data active means inhibition above about 83%;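 further: 0% = vehicle DMSO and 100% = high DMSO as cytotoxic control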); conditions: HD-MB03 medulloblastoma cells, stronger effect = higher value
# [14] = sensitizers of A549 cells to miR-34 induction, primary screen, imaging, A549 dox-inducible miR-34, nuclei and caspase counts (AID 1347080;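 active means compounds whose cell count with miR-34 switched on is under 0.7 times the count with it off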); conditions: A549 miR-34 inducible, Hoechst nuclei count, 48 h
# [15] = phospholipid biosynthesis inhibitors in animal cells, primary screen, cell-based, LOPAC library, screen 4 (AID 1347384; call rule not given here); conditions: phospholipid biosynthesis inhibition screen, at 10 µM
# [16] = survival rescue of mitochondrial mutant cells in low glucose, primary screen, MELAS cybrids, Rieske KO mouse fibroblasts, CellTiter-Glo (AID 1508586;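 active means mean z-score across replicates of 1.96 or higher in either the MELAS or the Rieske mutant cell line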;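 further: z relative to plate mean and SD of compound and empty wells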)
# [17] = viability rescue of complex I mutant cybrids, primary screen, cell-based, galactose medium, ATP luminescence (AID 1645843;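 active means z-score of at least 1.8 in each of two replicates, scored against plate mean and spread of sample wells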;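 further: positive z means more ATP and so rescue of galactose-driven cybrid death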); conditions: complex I mutant cybrid cells, 72 h, stronger effect = higher value
# [18] = inhibitors of Cryptococcus chitosan production, flow cytometry, Cibacron Brilliant Red staining (AID 1347148; call rule not given here;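 further: compound exposure lasted three days at 37 degrees C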); conditions: Cryptococcus neoformans chitosan, stronger effect = lower value; at 10 µM unless noted
# [19] = modifiers of HSF1 nuclear foci, imaging, Selleck Cancer Library (AID 1347162; in the data active means plate-normalised HSF1 focus index below about 0.46); conditions: human cells, at 10 µM; SSMD: measured here: HSF1 foci SSMD mean; cell count: measured here: cell number; plate-normalised HSF1 focus index: stronger effect = lower value
# [20] = ovarian cancer cell viability with rucaparib, profiling panel, oncology-focused library, rucaparib conditional (AID 1508598); conditions: patient-derived ovarian cancer cells, CellTiter-Glo viability, 144 h, stronger effect = lower value
# [21] = measured here: combination with BGB IC40, at 0.05 µM
# [22] = MELAS cybrid survival, CellTiter-Glo 48 h, stronger effect = higher value
# [23] = Rieske KO mouse fibroblast survival, CellTiter-Glo 72 h
# Chain of NAD(+) hydrolase SARM1 (Homo sapiens) (Q6SZW1 whole entry, looked up, the tested form may be a part): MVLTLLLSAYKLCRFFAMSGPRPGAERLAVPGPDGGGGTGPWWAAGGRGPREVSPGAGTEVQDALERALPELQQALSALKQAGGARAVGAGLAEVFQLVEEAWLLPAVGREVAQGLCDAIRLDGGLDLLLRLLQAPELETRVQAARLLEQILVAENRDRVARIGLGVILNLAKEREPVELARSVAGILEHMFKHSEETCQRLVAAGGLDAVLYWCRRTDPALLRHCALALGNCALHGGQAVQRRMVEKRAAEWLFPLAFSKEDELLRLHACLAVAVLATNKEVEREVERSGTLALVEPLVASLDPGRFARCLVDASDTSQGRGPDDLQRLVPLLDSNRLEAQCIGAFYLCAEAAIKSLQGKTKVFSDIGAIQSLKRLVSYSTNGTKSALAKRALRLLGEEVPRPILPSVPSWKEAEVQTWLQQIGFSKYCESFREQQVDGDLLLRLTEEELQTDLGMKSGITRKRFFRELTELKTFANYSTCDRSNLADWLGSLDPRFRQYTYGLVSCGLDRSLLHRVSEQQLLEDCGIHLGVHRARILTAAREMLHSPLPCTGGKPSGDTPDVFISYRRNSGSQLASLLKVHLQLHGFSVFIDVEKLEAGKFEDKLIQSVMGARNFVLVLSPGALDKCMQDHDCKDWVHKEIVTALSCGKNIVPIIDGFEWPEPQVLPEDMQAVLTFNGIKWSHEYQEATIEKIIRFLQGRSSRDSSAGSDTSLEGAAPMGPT
# Chain of Mitogen-activated protein kinase 7 (Homo sapiens) (Q13164 whole entry, looked up, the tested form may be a part): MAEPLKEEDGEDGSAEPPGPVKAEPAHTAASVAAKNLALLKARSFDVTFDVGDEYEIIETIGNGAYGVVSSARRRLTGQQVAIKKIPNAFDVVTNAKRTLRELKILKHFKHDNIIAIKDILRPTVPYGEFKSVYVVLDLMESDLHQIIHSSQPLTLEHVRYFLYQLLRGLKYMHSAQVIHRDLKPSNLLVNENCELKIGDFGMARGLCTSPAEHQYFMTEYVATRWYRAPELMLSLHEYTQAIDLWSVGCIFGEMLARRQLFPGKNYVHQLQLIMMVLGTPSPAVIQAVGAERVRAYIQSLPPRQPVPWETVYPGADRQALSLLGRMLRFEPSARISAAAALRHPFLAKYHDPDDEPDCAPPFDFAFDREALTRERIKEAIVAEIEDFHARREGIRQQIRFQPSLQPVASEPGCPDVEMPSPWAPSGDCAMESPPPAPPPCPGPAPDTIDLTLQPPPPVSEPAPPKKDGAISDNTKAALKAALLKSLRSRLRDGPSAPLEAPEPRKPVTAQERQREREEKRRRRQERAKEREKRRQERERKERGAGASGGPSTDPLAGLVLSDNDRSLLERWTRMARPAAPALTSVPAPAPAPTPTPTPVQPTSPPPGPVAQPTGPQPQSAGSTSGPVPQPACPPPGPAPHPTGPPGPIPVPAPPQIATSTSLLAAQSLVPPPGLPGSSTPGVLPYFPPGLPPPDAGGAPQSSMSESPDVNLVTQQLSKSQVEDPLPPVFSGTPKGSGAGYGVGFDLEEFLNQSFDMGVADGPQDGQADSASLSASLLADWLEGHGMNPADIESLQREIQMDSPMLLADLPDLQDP
smiles,measurement,setting,value
O=c1oc2c(O)c(O)cc3c(=O)oc4c(O)c(O)cc1c4c23,outcome,[1],inactive
same,outcome,[2],inactive
same,outcome,[3],inactive
same,outcome,[4],inactive
same,remaining NAD,[5],10 nM (inactive)
same,luciferase signal,[6],60 AU (inactive)
same,inhibition,"[7]; at 0.5 µM, stronger effect = higher value",-26.4% (inactive)
same,inhibition,"[7]; measured here: combination with BGB IC20, at 0.005 µM",13.8%
same,inhibition,"[7]; measured here: combination with BGB IC40, at 0.005 µM",-25.9%
same,inhibition,[7]; [21],-14%
same,inhibition,"[7]; measured here: combination with cisplatin, at 0.5 µM, stronger effect = higher value",-13.4%
same,inhibition,"[7]; measured here: combination with cisplatin, at 5 µM, stronger effect = higher value",-36.9%
same,inhibition,"[8]; BGB combo, at 5 µM",-24.4%
same,inhibition,[8]; at 0.5 µM,-5.05% (inactive)
same,inhibition,"[8]; cisplatin combo, at 5 µM",3.04%
same,inhibition,"[8]; measured here: with BGB IC20 combination, at 0.5 µM",-1.3%
same,inhibition,"[8]; measured here: with cisplatin IC20 combination, at 0.5 µM",-3.36%
same,inhibition,"[8]; single agent, at 5 µM",-3.55%
same,inhibition,"[9]; BGB IC20 combo, at 0.005 µM",10.1%
same,inhibition,"[9]; BGB IC40 combo, at 0.005 µM",-45.8%
same,inhibition,"[9]; BGB IC40 combo, at 0.05 µM",-40.1%
same,inhibition,[9]; at 0.5 µM,-16.9% (inactive)
same,inhibition,"[9]; cisplatin combo, at 0.05 µM",-45.7%
same,inhibition,"[9]; cisplatin combo, at 0.5 µM",-24.8%
same,inhibition,"[9]; cisplatin combo, at 5 µM",-34.2%
same,inhibition,"[9]; measured here: 5 uM single agent, at 5 µM",-15.6%
same,inhibition,[10]; at 0.5 µM,-12.6% (inactive)
same,inhibition,[10]; [21],-1.97%
same,inhibition,"[10]; measured here: combination with cisplatin, at 0.5 µM",-11.4%
same,inhibition,"[10]; measured here: combination with cisplatin, at 5 µM",-1.35%
same,inhibition,[11]; at 0.5 µM,-9.37% (inactive)
same,inhibition,"[11]; measured here: with BGB IC20, at 0.5 µM",-9.05%
same,inhibition,"[11]; measured here: with BGB IC20, at 5 µM",-11.1%
same,inhibition,"[11]; measured here: with cisplatin IC20, at 0.5 µM",-24.3%
same,inhibition,"[11]; measured here: with cisplatin IC20, at 5 µM",-7.84%
same,inhibition,"[11]; single agent, at 5 µM",28.9%
same,inhibition,[12]; at 0.5 µM,-20.7% (inactive)
same,inhibition,"[12]; measured here: combination with BGB at IC20, at 0.5 µM",-5.49%
same,inhibition,"[12]; measured here: combination with cisplatin at IC20, at 0.5 µM",-39.6%
same,inhibition,[13]; at 0.5 µM,11.2% (inactive)
same,inhibition,"[13]; measured here: combo with BGB at IC20, at 0.5 µM",-0.451%
same,inhibition,"[13]; measured here: combo with cisplatin at IC20, at 0.5 µM",-7.75%
Cn1c(=O)c2c(ncn2C)n(C)c1=O,outcome,[1],inactive
same,outcome,[2],inactive
same,outcome,[3],inactive
same,fold change,"[14]; stronger effect = lower value, cell number ratio, induced over uninduced",0.965 (inactive) and 0.863 (inactive)
same,fold change,[14]; measured here: relative caspase fold change +Dox/-Dox,1.02 and 1.01
same,cell count,"[14]; measured here: total cells with miR-34 induction, stronger effect = lower value",9770 and 10600
same,cell count,[14]; measured here: total cells without miR-34 induction,10100 and 12300
same,outcome,[15],inactive
same,z-score,[16]; [22],0.603 (inactive)
same,z-score,[16]; [23],-0.496
same,remaining NAD,[5],10 nM (inactive)
same,luciferase signal,[6],32 AU (inactive)
same,z-score,[17],0.3 (inactive)
COC(=O)Nc1nc2ccc(C(=O)c3cccs3)cc2[nH]1,AC50,[1],118 nM (active)
same,AC50,[2],3.72 µM (active)
same,fold fluorescence,[18],18.7 [at 165.9 µM] (inactive)
same,SSMD,[19],3.16
same,cell count,[19],6830
same,plate-normalised HSF1 focus index,[19],1.2 (inactive)
same,outcome,[15],inactive
same,z-score,[16]; [22],-0.757 (inactive) and 1.39 (inactive) and -3.68 (inactive)
same,z-score,[16]; [23],0.709 and -0.844 and -0.416
same,viability,"[20]; at 0.000305 µM, OCI-C5x cells, with rucaparib 10 µM, 100% = cells with rucaparib alone",120% (inactive)
same,viability,"[20]; at 0.000305 µM, OCI-C5x cells, without rucaparib",106% (inactive)
same,viability,"[20]; at 0.000305 µM, OCI-P5x cells, with rucaparib 20 µM, 100% = cells with rucaparib alone",89% (active)
same,viability,"[20]; at 0.000305 µM, OCI-P5x cells, without rucaparib",84.1% (active)
same,viability,"[20]; at 0.00122 µM, OCI-C5x cells, with rucaparib 10 µM, 100% = cells with rucaparib alone",116% (inactive)
same,viability,"[20]; at 0.00122 µM, OCI-C5x cells, without rucaparib",108% (inactive)
same,viability,"[20]; at 0.00122 µM, OCI-P5x cells, with rucaparib 20 µM, 100% = cells with rucaparib alone",88% (active)
same,viability,"[20]; at 0.00122 µM, OCI-P5x cells, without rucaparib",90.4% (active)
same,viability,"[20]; at 0.00488 µM, OCI-C5x cells, with rucaparib 10 µM, 100% = cells with rucaparib alone",112% (inactive)
same,viability,"[20]; at 0.00488 µM, OCI-C5x cells, without rucaparib",108% (inactive)
same,viability,"[20]; at 0.00488 µM, OCI-P5x cells, with rucaparib 20 µM, 100% = cells with rucaparib alone",87.3% (active)
same,viability,"[20]; at 0.00488 µM, OCI-P5x cells, without rucaparib",58% (active)
same,viability,"[20]; at 0.0195 µM, OCI-C5x cells, with rucaparib 10 µM, 100% = cells with rucaparib alone",96.1% (active)
same,viability,"[20]; at 0.0195 µM, OCI-C5x cells, without rucaparib",74% (active)
same,viability,"[20]; at 0.0195 µM, OCI-P5x cells, with rucaparib 20 µM, 100% = cells with rucaparib alone",68.5% (active)
same,viability,"[20]; at 0.0195 µM, OCI-P5x cells, without rucaparib",32.7% (active)
same,viability,"[20]; at 0.0781 µM, OCI-C5x cells, with rucaparib 10 µM, 100% = cells with rucaparib alone",71.2% (active)
same,viability,"[20]; at 0.0781 µM, OCI-C5x cells, without rucaparib",69.2% (active)
same,viability,"[20]; at 0.0781 µM, OCI-P5x cells, with rucaparib 20 µM, 100% = cells with rucaparib alone",62.5% (active)
same,viability,"[20]; at 0.0781 µM, OCI-P5x cells, without rucaparib",35.1% (active)
same,viability,"[20]; at 0.313 µM, OCI-C5x cells, with rucaparib 10 µM, 100% = cells with rucaparib alone",89% (active)
same,viability,"[20]; at 0.313 µM, OCI-C5x cells, without rucaparib",97.5% (active)
same,viability,"[20]; at 0.313 µM, OCI-P5x cells, with rucaparib 20 µM, 100% = cells with rucaparib alone",77.5% (active)
same,viability,"[20]; at 0.313 µM, OCI-P5x cells, without rucaparib",52.1% (active)
same,viability,"[20]; at 1.25 µM, OCI-C5x cells, with rucaparib 10 µM, 100% = cells with rucaparib alone",56.8% (active)
same,viability,"[20]; at 1.25 µM, OCI-C5x cells, without rucaparib",60.1% (active)
same,viability,"[20]; at 1.25 µM, OCI-P5x cells, with rucaparib 20 µM, 100% = cells with rucaparib alone",67.3% (active)
same,viability,"[20]; at 1.25 µM, OCI-P5x cells, without rucaparib",48% (active)
same,viability,"[20]; at 5 µM, OCI-C5x cells, with rucaparib 10 µM, 100% = cells with rucaparib alone",55.3% (active)
same,viability,"[20]; at 5 µM, OCI-C5x cells, without rucaparib",38.7% (active)
same,viability,"[20]; at 5 µM, OCI-P5x cells, with rucaparib 20 µM, 100% = cells with rucaparib alone",52.5% (active)
same,viability,"[20]; at 5 µM, OCI-P5x cells, without rucaparib",14.7% (active)
same,z-score,[17],-0.685 (inactive) and -1.18 (inactive) and -0.46 (inactive)
